In PubChem BioAssay (NCI):
This is part of a sample that, as a whole, favours compounds with a hit. Of some 83,000 tested, about 20% had one in any assay.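 Each cell line was grown in a 96-well plate and treated with one concentration of compound for 48 hours. Values below 10 were considered active.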 Active and inactive are the calls of the source.

System: SK-MEL-2 melanoma
Assay: NCI-60 one-dose screen, 48 h (100 = growth as untreated, 0 = no growth, -100 = all killed)
Details: 10 µM unless noted

SMILES	growth
O=C(NCCCCCCNC(=O)c1c2c(nc3ccccc13)-c1cccnc1SC2)c1c2c(nc3ccccc13)-c1cccnc1SC2	5.25% (active)
COc1cc(/C=N/n2cnc3oc(-c4ccccc4)cc3c2=N)cc(CN2CCCC2)c1O	113% (inactive)
C#C[C@]1(O)CC[C@H]2[C@@H]3CC=C4c5sc(Nc6cccc(Cl)n6)nc5CC[C@]4(C)[C@H]3CC[C@@]21C	-24.9% (active)

System: EKVX NSCLC
Assay: as above
Details: 10 µM unless noted

SMILES	growth
C#C[C@]1(O)CC[C@H]2[C@@H]3CC=C4c5sc(Nc6cccc(C)n6)nc5CC[C@]4(C)[C@H]3CC[C@@]21C	8.96% (active)
Clc1ccc(-c2csc(N/N=C/c3nc4ccccc4n3C3CC3)n2)cc1	92.2% (inactive)
O=C(NNc1nc2cc(F)c(F)cc2n2cccc12)c1ccncn1	12.2% (inactive)
CCn1c2ccc(/C=N/NS(=O)(=O)CCN(C)C)cc2c2cc(/C=N/NS(=O)(=O)CCN(C)C)ccc21	110% (inactive)
COc1ccc(-c2nnc(/N=C3/C(=O)Nc4ccc(Br)cc43)o2)cc1	91.7% (inactive)
O=C(CCCCCCN1CC(=O)N2[C@@H](c3ccc(Cl)c(F)c3)c3[nH]c4ccccc4c3C[C@H]2C1=O)NO	87.9% (inactive)
O=C(N/N=C\c1ccc(Cl)cc1)c1ccc2nc(-c3ccc(Br)cc3)[nH]c2c1	0.288% (active)
O=C1CSC(=O)N1Cc1cc2ccccc2nc1Cl	98.7% (inactive)
CCCCSc1nnc(-c2ccc(-c3ccc(Cl)cc3)nc2C)o1	95.4% (inactive)
COc1ccc(/C=N\NC(=O)c2ccc3nc(-c4ccc(Br)cc4)[nH]c3c2)cc1	39.6% (inactive)
NS(=O)(=O)c1ccc(Nc2nc(N/N=C/c3ccc([N+](=O)[O-])cc3)nc(Nc3ccccc3)n2)cc1	83.7% (inactive)
COc1cc(NC2=C(Cl)C(=O)c3nc(C)ccc3C2=O)cc(OC)c1	74.7% (inactive)
Cc1ccc(/C=C/CC(=O)Nc2ccc(C(=O)Nc3ccc(F)cc3N)cc2)cn1	63.4% (inactive)
O=C(c1ccc(O)cc1)[C@@H]1[C@@H]2CCCN2[C@@]2(C(=O)N(C(=O)c3ccc(F)cc3)c3ccccc32)[C@H]1c1ccc(F)cc1	83.4% (inactive)
COc1ccc(S(=O)(=O)n2cc(C=O)c3ccccc32)c(OC)c1	91.4% (inactive)
C#C[C@]1(O)CC[C@H]2[C@@H]3CC=C4c5sc(Nc6cc(Cl)ccn6)nc5CC[C@]4(C)[C@H]3CC[C@@]21C	-1.83% (active)
N#C/C(=C\c1ccc2ccccc2c1)C(=O)Nc1sc2c(c1C#N)CCC2	94.8% (inactive)
CN1CCN(Cc2ccc(NC(=O)c3cncc(C#Cc4cnc5ccc(O[C@H]6CCOC6)nn45)c3)cc2C(F)(F)F)CC1	-69.7% (active)
C/C=C/C=C1\C[C@H]2CO[C@H](O2)C1=O	103% (inactive)
O=C(NNc1nc2cc(F)cc(F)c2n2cccc12)c1ncccn1	11.1% (inactive)

SMILES	growth
C#CCOc1ccc(/C=N/Nc2nc(-c3cc(Cl)ccc3Cl)cs2)cc1	73.6% (inactive)
COc1ccc(-c2nc(SCC(C)C)nc(N/N=C\c3cccc([N+](=O)[O-])c3)c2C#N)cc1	47.7% (inactive)
CNC(=O)c1cc(Oc2ccc3nc(NC(=O)c4ccc(CN5CCN(C)CC5)c(C(F)(F)F)c4)sc3c2)ccn1	59.3% (inactive)
C#C[C@]1(O)CC[C@H]2[C@@H]3CC=C4c5sc(Nc6ccc(OC)nc6)nc5CC[C@]4(C)[C@H]3CC[C@@]21C	48.7% (inactive)
O=C1Nc2ccc(Br)cc2/C1=N\c1nnc(-c2ccc(Cl)cc2)o1	72.5% (inactive)
CC(C)c1nn(-c2ccccc2)c(N2CCCCC2)c1/C=N/NC(N)=S	82.1% (inactive)
COc1cc(/C=C/C(=O)c2ccc(N3CCN(C)CC3)cc2)ccc1F	88.4% (inactive)
CC1CCN(S(=O)(=O)c2ncsc2-c2ccccc2)CC1	74.7% (inactive)
O=C1[C@@H]2Cc3c([nH]c4ccccc34)[C@H](c3c(Cl)cccc3Cl)N2C(=O)CN1C1CCN(Cc2ccccc2)CC1	53.6% (inactive)
C#C[C@]1(O)CC[C@H]2[C@@H]3CC=C4c5sc(Nc6ccncc6)nc5CC[C@]4(C)[C@H]3CC[C@@]21C	-13.7% (active)
C#CCOc1ccc(/C=N/Nc2nc(-c3cc4cc(Br)cc(Br)c4oc3=O)cs2)cc1	92.2% (inactive)
O=C1c2c(c3c4cccnc4[nH]c3c3ccc4ccccc4c23)C(=O)N1CCN1CCCCC1	78% (inactive)
NS(=O)(=O)Oc1ccc2nc(Nc3ccc(F)c(F)c3)ccc2c1	93.4% (inactive)
Cc1ccc(-c2csc(N/N=C/c3nc4ccccc4n3C3CC3)n2)cc1	97.5% (inactive)
O=C1c2c(c3c4cc(Br)ccc4[nH]c3c3ccc4ccccc4c23)C(=O)N1CCN1CCCCC1	81.1% (inactive)
Cc1cnc2nc(NN)[nH]n12	98.5% (inactive)
O=C(NCCCCCCNC(=O)c1c2c(nc3ccccc13)-c1cccnc1SC2)c1c2c(nc3ccccc13)-c1cccnc1SC2	49.1% (inactive)
COc1cc(/C=N/n2cnc3oc(-c4ccccc4)cc3c2=N)cc(CN2CCCC2)c1O	97% (inactive)
C#C[C@]1(O)CC[C@H]2[C@@H]3CC=C4c5sc(Nc6cccc(Cl)n6)nc5CC[C@]4(C)[C@H]3CC[C@@]21C	1.89% (active)
